Assay results: PubChem BioAssay AID1220 (Sanford-Burnham Center for Chemical Genomics, 2008)
Screen size: about 190,000 compounds; about 1,300 (0.68%) were called active. Shown is part of a subset that was picked to be rich in actives. A number with no mark means an inactive call. Rule as the data show it: active = inhibition above about 50%; inactive = the rest.

target: Mannose-6-phosphate isomerase (Homo sapiens) (UniProt P34949); test: human PMI inhibitors, high substrate, primary screen, biochemical, fluorescence intensity, high mannose 6-phosphate (AID 1220); details: recombinant PMI enzyme, coupled fluorescence intensity; at 20 µM; active compounds read high
Sequence (P34949 whole entry, looked up): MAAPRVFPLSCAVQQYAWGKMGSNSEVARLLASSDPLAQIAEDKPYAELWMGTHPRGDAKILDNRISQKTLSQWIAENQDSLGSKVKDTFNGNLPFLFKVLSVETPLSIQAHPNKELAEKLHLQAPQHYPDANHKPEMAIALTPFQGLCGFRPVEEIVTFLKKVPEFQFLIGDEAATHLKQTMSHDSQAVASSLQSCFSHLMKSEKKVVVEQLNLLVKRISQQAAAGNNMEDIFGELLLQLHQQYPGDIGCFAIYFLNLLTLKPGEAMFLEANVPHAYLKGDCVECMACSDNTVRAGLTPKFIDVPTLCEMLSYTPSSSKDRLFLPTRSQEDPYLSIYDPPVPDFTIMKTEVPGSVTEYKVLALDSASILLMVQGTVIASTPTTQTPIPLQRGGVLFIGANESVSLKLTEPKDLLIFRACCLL

Row | Structure (SMILES) | inhibition
1 | O=C(CCl)NCC1CCCO1 (stereo not given) | 0.5%
2 | CCOc1cc(C2C(C#N)=C(N)Oc3c2c(=O)oc2ccccc32)ccc1OC(=O)c1cccs1 (stereo not given) | 2.8%
3 | COc1ccc(OC)c(N2C(=O)NC(=O)/C(=C/c3ccc([N+](=O)[O-])s3)C2=O)c1 | 56.6% (active)
4 | O=[N+]([O-])c1ccc(N2CCNCC2)cc1N1CCCCC1 | 9.9%
5 | CC(=O)NC1CC2CCCC(C1)N2 (stereo not given) | -5.2%
6 | O=[N+]([O-])c1ccc(N2CCCCCC2)c2ncccc12 | 63.7% (active)
7 | COc1cc(CN2CCCC(C(=O)c3sccc3C)C2)cc(OC)c1O (stereo not given) | 65.3% (active)
8 | Cc1ccccc1OP(N)(=O)Oc1ccccc1C | 3%
9 | O=[N+]([O-])c1ccc(N2CCCCC2)c2ncccc12 | 72.6% (active)
10 | O=[N+]([O-])c1ccc(N2CCNCC2)c2ncccc12 | 29%
11 | COc1cc2c(cc1O)CC1c3c(cc(O)c(OC)c3-2)CCN1C (stereo not given) | 52.5% (active)
12 | COC(=O)c1c(N)n(Cc2ccc(OC)cc2)c2nc3ccccc3nc12 | 0.2%
13 | COc1cc(/C=C2\C(=O)NC(=O)N(c3ccc(C)cc3)C2=O)cc(OC)c1O | 67.6% (active)
14 | CC(C)N1CCN(c2ccc(O)cc2)CC1 | 65% (active)
15 | COc1ccc(CCn2c(O)c(/C=N/NC(=O)c3ccncc3)c(=O)[nH]c2=O)cc1OC | -12.8%
16 | O=C(Nc1ccc2c(c1)OCO2)c1cn(Cc2ccc(F)cc2)nn1 | 12.6%
17 | CC(C(=O)c1c[nH]c2ccccc12)N1CCc2ccccc2C1 (stereo not given) | 6.1%
18 | CCc1cccc(C)c1NC(=S)N1CC2CC(C1)c1cccc(=O)n1C2 (stereo not given) | -3.9%
19 | COc1cc(NC(=O)CN2C3CCC2CC(O)(c2cccnc2)C3)cc(OC)c1 (stereo not given) | 5.3%
20 | CCN(CC)CCN=Cc1c(O)n(CCC2=CCCCC2)c(=O)[nH]c1=O | 1.6%

Row | Structure (SMILES) | inhibition
21 | O=C(N/N=C/c1c(O)n(CCc2ccccc2)c(=O)[nH]c1=O)c1ccncc1 | -28.2%
22 | O[C@H]1C2CCC1C(N1CCCCC1)CC2 (stereo not given in full) | 5.7%
23 | CCOP(=O)(OCC)C(O)c1ccc(OC)c(OC)c1 (stereo not given) | 2.3%
24 | O=C(CSc1ccccc1)N1CCC2(CC1)OCCO2 | 14.1%
25 | CN1CCN(c2ccc(S(=O)(=O)C(F)(F)F)cc2[N+](=O)[O-])CC1 | -6.1%
26 | CNC(=O)Oc1cccc(-c2cn3cc(OC(=O)NC)ccc3n2)c1 | 54.4% (active)
27 | CN(C)[C@@H]1C(=O)C(C(N)=O)=C(O)[C@@]2(O)C(=O)C3=C(O)c4c(O)cccc4[C@@](C)(O)[C@H]3[C@H](O)[C@@H]12 | 52.6% (active)
28 | CN1C[C@H](CNC(=O)OCc2ccccc2)C[C@@H]2c3cccc4c3c(cn4C)C[C@H]21 | 58.2% (active)
29 | CCCCn1c(O)c(C(CC)=Nc2ccc(OC)cc2OC)c(=O)[nH]c1=O | 17.6%
30 | Cc1ccnc(-n2c(-c3ccccc3)nc3ccccc3c2=O)c1 | 15.9%
31 | Cc1sc2ncn(CC(=O)NCCCC(=O)N3CCC4(CC3)OCCO4)c(=O)c2c1C | -1.4%
32 | CC1CN(c2ccc([N+](=O)[O-])cc2Cl)CCN1 (stereo not given) | 49.1%
33 | CCN(CC)c1ccc(N=Cc2c(O)n(-c3ccccc3C)c(=O)[nH]c2=O)cc1 | 19.9%
34 | CC(C)[C@H]1C(=O)N2CCC[C@H]2[C@]2(O)O[C@](NC(=O)[C@@H]3C=C4c5cccc6[nH]cc(c56)C[C@H]4N(C)C3)(C(C)C)C(=O)N12 | 0.6%
35 | Cc1nonc1OCCNCCNc1ccc([N+](=O)[O-])c2cccnc12 | 39%
36 | COc1ccc(OC)c(N2Cc3ccccc3C2=N)c1 | -9.9%
37 | CCCNC(=O)c1c(N)n(Cc2ccc3c(c2)OCO3)c2nc3ccccc3nc12 | 27.5%
38 | CCOc1ccccc1-n1c(O)c(C=Nc2ccc(N(CC)CC)cc2)c(=O)[nH]c1=O | 59.3% (active)
39 | Cc1ccnc(-n2c(-c3ccco3)nc3ccccc3c2=O)c1 | 16.7%
40 | CCN(CC)S(=O)(=O)c1ccc(N=Cc2c(O)n(-c3ccccc3)c(=O)[nH]c2=O)cc1 | -8.6%

Row | Structure (SMILES) | inhibition
41 | O=c1[nH]c(=O)n(Cc2ccc(F)cc2)c(O)c1C=NCC1CCCO1 (stereo not given) | -20.4%
42 | C=CCn1c(O)c(C=Nc2ccc(N(CC)CC)cc2)c(=O)[nH]c1=O | 4%
43 | Nc1ccncc1Cl | -4.4%
44 | Oc1ccc(/C=N/NP(=S)(c2ccccc2)c2ccccc2)cc1 | 8.7%
45 | NCCNc1ccc([N+](=O)[O-])c2cccnc12 | 51.1% (active)
46 | C=CCn1c(O)c(C(C)=Nc2cc(OC)ccc2OC)c(=O)[nH]c1=O | 13%
47 | CC(C)(C)NC(=O)NC(=O)CN1CC=C(c2ccccc2)CC1 | 7.7%
48 | O=C(c1ccc2c(c1)OCO2)C1CCCN(CC2CCCCC2)C1 (stereo not given) | 12.9%
49 | O=[N+]([O-])c1ccc(NCc2ccccc2)c2nonc12 | 43.9%
50 | O=c1[nH]c(=O)n(Cc2ccccc2Cl)c(O)c1C=Nc1ccc(F)cc1 | 13.7%
51 | CN(C)C(=O)Oc1ccc(-c2nnco2)cc1 | 2.3%
52 | CCC(CO)Nc1ccc([N+](=O)[O-])c2cccnc12 (stereo not given) | 38.6%
53 | O=C(c1ccccc1)c1ccc(N=Nc2c(O)[nH]c(=O)[nH]c2=O)cc1 | -8.7%
54 | O=C1C2CCN(CC2)C1Cc1ccc(OCc2ccccc2)cc1 (stereo not given) | 1.5%
55 | NC(=O)c1ccc(N=Nc2c(O)[nH]c(=O)[nH]c2=O)cc1 | 2.6%
56 | Cc1ccc(-c2nn(Cc3ccccc3)cc2C=O)cc1 | 3.6%
57 | Cc1cc(OCC(=O)Nc2c(C)n(C)n(-c3ccccc3)c2=O)c2c3c(c(=O)oc2c1)CCC3 | 10.1%
58 | CN(CCOc1ccc(C=C2C(=O)NC(=O)NC2=O)cc1)c1ccccn1 | -5.1%
59 | COc1ccc2ccc(O)c(CN3CC=C(c4ccccc4)CC3)c2c1 | 57.7% (active)
60 | COCCNC(=O)c1c(N)n(CCC(C)C)c2nc3ccccc3nc12 | 34.1%
